Mcl-1 Bim block – disrupts Bim peptide binding to human Mcl-1. 0.1% of 190,000 active. AID 1009. Q07820. inhibition, % at 10 µM. Bead-based flow cytometry, Bim peptide-Mcl-1 binding; in the data active = inhibition above about 40%;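 also: 0% = no compound tracer wells and 100% = peptide blocker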
Target sequence (Q07820 whole entry, looked up): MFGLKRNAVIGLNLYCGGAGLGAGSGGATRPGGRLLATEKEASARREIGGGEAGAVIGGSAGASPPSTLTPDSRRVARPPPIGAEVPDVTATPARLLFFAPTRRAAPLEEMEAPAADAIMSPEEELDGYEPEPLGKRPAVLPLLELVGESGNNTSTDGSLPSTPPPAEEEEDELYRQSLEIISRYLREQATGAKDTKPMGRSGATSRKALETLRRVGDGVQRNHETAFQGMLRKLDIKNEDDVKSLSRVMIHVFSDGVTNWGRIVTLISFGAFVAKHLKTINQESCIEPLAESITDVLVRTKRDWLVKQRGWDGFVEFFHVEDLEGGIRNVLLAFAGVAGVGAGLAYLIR
MCL1-BIM inh – MCL1-BIM-BH3 interaction inhibition (human). inhibition, % at 10.9 µM. GST-MCL1 / FITC-Bim-BH3 fluorescence polarization. 0.68% of 320,000 active;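 active = inhibition above the mean inhibition of all tested compounds plus 3 SD, set per campaign, cut at about 40% in these data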;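 also: 0% = DMSO wells and 100% = unlabeled Bim-BH3 peptide control; higher means more loss of mP so more displacement of Bim peptide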
Mcl1 Bid PPI – disrupts binding of human Mcl-1 to Bid peptide. inhibition, % at 21.7 µM. Q07820. TR-FRET Mcl-1/Bid-Dy647 peptide binding, 1536-well. 0.97% of 220,000 active;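 active = compounds that cut the binding signal by more than half at the single screening dose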;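 also: His-tagged Mcl-1 with europium anti-His antibody binding Bid BH3 peptide; 0% = Mcl-1 plus peptide wells and 100% = peptide-only wells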
Mcl1-Noxa inh – Mcl-1/Noxa interaction inhibition; Q07820; TR-FRET Mcl-1/Noxa peptide binding, 2 h; inhibition, % at 21.7 µM; 1.5% of 220,000 active; AID 1022;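 active = compounds that cut the protein-peptide binding signal by more than 50% relative to plate controls in a single-dose test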;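 also: His-tagged Mcl-1 with rhodamine Noxa BH3 peptide and terbium anti-His antibody; 0% = Mcl-1 plus Noxa peptide wells and 100% = peptide-only wells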
14-3-3 Bad PPI – disrupts binding of bovine 14-3-3 zeta to phospho-Bad peptide. 0.71% of 220,000 active. inhibition, % at 21.7 µM. AID 781. TR-FRET 14-3-3zeta/Dy647-pBad peptide displacement, 1 h;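 active = inhibition above about 70%, limit read from the data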;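 also: 0% = full 14-3-3 plus peptide FRET controls and 100% = background without 14-3-3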
Bcl-xL conf – counter-screen for MCL1 inhibitors: confirmation of human Bcl-xL inhibitors | shares compounds with MCL1-BIM inh | 54% of 1,700 active | AID 2166 | GST-Bcl-xL / FITC-Bim BH3 peptide FP binding | inhibition, % at 10.9 µM;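 active = inhibition above a cutoff equal to the mean inhibition of all tested compounds plus 3 SD, cut at about 30% in these data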;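 also: 0% = DMSO wells and 100% = unlabeled Bim BH3 control peptide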
Target sequence (Q07817 whole entry, looked up): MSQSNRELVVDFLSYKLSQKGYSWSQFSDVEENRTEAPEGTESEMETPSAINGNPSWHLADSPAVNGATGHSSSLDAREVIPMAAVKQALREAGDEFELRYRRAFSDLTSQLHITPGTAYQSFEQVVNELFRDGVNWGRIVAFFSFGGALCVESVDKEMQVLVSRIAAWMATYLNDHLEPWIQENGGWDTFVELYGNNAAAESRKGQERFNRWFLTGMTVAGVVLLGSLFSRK
MCL1 BIM confirm – confirmation of human MCL1 and BIM-BH3 interaction inhibitors | shares compounds with MCL1-BIM inh | GST-MCL1 / FITC-Bim-BH3 fluorescence polarization | inhibition, % at 10.9 µM | 61% of 1,700 active | AID 2168;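 active = inhibition above the average of all tested compounds plus 3 SD, cut at about 40% in these data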;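 also: 0% = DMSO wells and 100% = unlabeled Bim-BH3 control peptide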
* marks the source's active call; other numbers are inactive results; . = not tested or not shown; + = active, no number; [ ] = another dose, or the depositor's remark. In the library only some 2.5% were active in any assay of this set; here they are far more common.

SMILES	Mcl-1 Bim block	MCL1-BIM inh	Mcl1 Bid PPI	Mcl1-Noxa inh	14-3-3 Bad PPI	Bcl-xL conf	MCL1 BIM confirm
CCOC(=O)C1C(c2ccc(O)c(OC)c2)NC(=O)NC1(O)C(F)(F)F (configuration not stated)	.	1	.	.	.	.	.
COc1ccc2c(c1)c1nc3ccccc3nc1n2CC(=O)OC(C)C	0	59*	17	7	11	106*	140*
CN(C(=O)CSc1nc2ccccc2n1CCc1ccccc1)C1CCS(=O)(=O)C1 (configuration not stated)	-1	-6	-9	-8	-3	.	.
Clc1ccc(Cn2cnc3ccccc32)cc1	1	-1	-12	-2	-15	.	.
CCN(CC)S(=O)(=O)c1ccc(Nc2cc(C)nc3ncnn23)cc1	-3	4	-26	-10	.	.	.
Cn1c(=O)c(N)c2c3c(c(Br)ccc31)C(=O)c1ccccc1-2	.	+	12	-5	-1	+	+
CC(C)C[C@H]1C(=O)N2CCC[C@H]2[C@]2(O)O[C@](NC(=O)[C@@H]3C=C4c5cccc6[nH]c(Br)c(c56)CC4N(C)C3)(C(C)C)C(=O)N12 (some centres not stated)	0	111*	6	18	0	24	28
CC1C2C(c3ccccc3)N(C)C(=O)N(C)C2N(C)C(=O)N1C (configuration not stated)	-1	55*	-27	1	-4	38*	45*
O=C1C2=C(SCCS2)C(=O)N1CCCO	0	92*	-19	-3	-6	74*	94*
CCOC(=O)CSc1nc(N2CCOCC2)c2c(c1C#N)CC(C)(C)N(C)C2	4	56*	-16	-3	-5	8	13
CN1c2ccccc2N(C)C1(C)c1ccccc1	1	65*	39	80*	19	74*	101*
COc1ccc2cc(C(=O)NCC(=O)O)sc(=O)c2c1OC	-3	.	7	-13	5	.	.
CCc1nnc(NS(=O)(=O)c2ccc(NC(=S)NC(=O)/C=C/c3ccc([N+](=O)[O-])cc3)cc2)s1	.	2	-16	-6	4	.	.
CC(C)(C)C1CC=C2C(C#N)=C(N)C(C#N)(C#N)C(c3cccs3)C2C1 (configuration not stated)	.	63*	.	.	.	114*	145*
Cc1cc2nc3ccc(N(C)C)cc3nc2cc1N	.	126*	.	.	.	128*	143*
CCc1c(C)nc2cc(-c3ccc(OC)c(OC)c3)nn2c1N1CCC(C)CC1	-2	3	-2	6	1	.	.
COc1cccc(/C=N/NC(=S)Nc2cccc(C(=O)O)c2)c1O	-2	56*	-22	34	19	22	72*
Oc1ccc(C2C=C(c3ccc(F)cc3)Nc3ncnn32)cc1 (configuration not stated)	.	.	-20	41	-14	.	.
CCc1ccc[n+](-c2[nH]c(=O)sc2/C=N/NC([S-])=Nc2ccccc2)c1	-7	144*	-24	47	-19	154*	185*
Cc1cc(C)n2nc(C(=O)OCC(=O)c3c[nH]c4ccccc34)nc2n1	2	-4	4	24	0	.	.
Cc1cccc(C)c1OCC(=O)Nc1oc(-c2ccccc2)c(-c2ccccc2)c1C#N	.	6	.	.	.	.	.
COc1ccc(C2C(C(=O)c3cccs3)=C(O)C(=O)N2c2nnc(C)s2)cc1OC (configuration not stated)	-4	83*	-4	-38	66	128*	154*
CC(=O)Nc1sc(NC(=O)c2ccc(Cl)cc2)nc1-c1cccs1	-1	7	-19	31	-7	.	.
O=C1CC(c2cccs2)c2cc3c(cc2N1)OCCO3 (configuration not stated)	-6	6	-5	5	-6	.	.
CCOc1ccc(N2CSC3=C(C#N)C(c4ccco4)CC(=O)N3C2)cc1 (configuration not stated)	-2	78*	-38	49	52	25	63*
SMILES	Mcl-1 Bim block	MCL1-BIM inh	Mcl1 Bid PPI	Mcl1-Noxa inh	14-3-3 Bad PPI	Bcl-xL conf	MCL1 BIM confirm
Cc1ccn2c(=O)nc(SCC(=O)NC3CCCCC3)nc2c1	.	3	.	.	.	.	.
C=CCN=c1scc(-c2ccco2)n1/N=C/c1ccc(O)c(O)c1O	.	50*	-94	84*	17	29	78*
CCC(Oc1ccccc1)C(=O)Nc1ccccn1 (configuration not stated)	0	6	4	4	26	.	.
Nc1nc(=S)c2ncn(C3OC(CO)C(O)C3O)c2[nH]1 (configuration not stated)	.	82*	-119	89*	60	15	47*
CC(C)C(C(=O)O)N1C(=O)/C(=C/C=C/c2ccco2)SC1=S (configuration not stated)	0	95*	98*	102*	71*[fluorescence artefact?]	32*	37
CCOC(=O)Nc1ccc(NCc2ccc(F)cc2)nc1N	.	191*	.	.	.	36*	31
CC(C)C(NC(=O)c1ccc(C(C)(C)C)cc1)C(=O)O (configuration not stated)	-1	11	-2	6	-3	.	.
O=C(NN1C(=O)/C(=C/c2ccc(O)c([N+](=O)[O-])c2)SC1=S)c1ccccc1Cl	2	-32	0	32	-5	.	.
O=C(Cc1ccccc1)NNc1c2ccccc2nc2ccccc12	-1	4	-45	5	-4	.	.
Cc1nn2c(N)csc2nc1=O	13	58*	8	28	-9	51*	59*
N#CC12COC3(CCCCC3C1(C#N)C#N)OC2=N (configuration not stated)	.	72*	-137	10	-2	21	12
COc1ccc(-c2nc(S(=O)(=O)c3ccc(C)cc3)c(N3CCCC3)o2)cc1	-3	4	23	20	-2	.	.
CCOC(=O)C1=C(COC(=O)CNS(=O)(=O)c2ccc(C)cc2)NC(=O)NC1C (configuration not stated)	.	11	.	.	.	.	.
COc1ccc(Cn2nc(-c3ccccc3)c(N3CCCCC3)cc2=O)cc1	6	11	-5	13	4	.	.
O=C(Oc1ccc2c(c1)O/C(=C\c1ccncc1)C2=O)c1cccs1	.	82*	36	37	18	34*	46*
CSCC(C)N1CCC(n2nccc2NC(=O)CCCc2ccccc2)CC1 (configuration not stated)	.	108*	.	.	.	99*	119*
CCc1n[nH]c(=S)n1/N=C/c1cc(OC)cc([N+](=O)[O-])c1O	1	60*	-126	78*	33	16	68*
Cc1cc2ncn(/N=C/c3ccc(-c4ccccc4)o3)c2cc1C	-1	6	6	22	-9	.	.
CC(=O)C1=C(C)OC(N)=C(C#N)C1c1ccco1 (configuration not stated)	-2	59*	-10	30	-7	20	16
